Assay results reported in PubChem BioAssay (NCATS).
Records with an inconclusive call do not appear. Calls of active or inactive are those of the source. Calls come from the whole dose curve; as a rule, active = well fitted cell-killing curve with a large enough effect; inconclusive = small, poorly fitted or top-dose-only effect, or effect the other way; inactive = no such curve, though single readings can be large or run the other way.
Potency is the fitted concentration of half-maximal effect.

Experiment: Quantitative High-Throughput drug screen in 47 multiple myeloma cell lines against the NCATS MIPE library collection: MM1S_ATCC cell viability assay (AID 1918980); note: nearly all actives have a fitted effect of over 45% in size;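 for viability (% of control): 100% = wells with DMSO only and 0% = wells with media only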
Conditions: MM1S myeloma viability, CellTiter-Glo ATP luminescence, 48 h; series mostly up to 45.8 µM; viability (% of control): at the top concentration
How it was run: (§1)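 Plated at 500 cells per well, myeloma lines received MIPE 4.0 compounds by pin tool. Following 48 h culture at 37 °C, CellTiter-Glo luminescence gave viability relative to DMSO and media-only controls.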
For `N#CC(c1ccc(Cl)cc1)c1c(Cl)cc(-n2ncc(=O)[nH]c2=O)cc1Cl` (centres undefined), the Potency was 20.9 µM (active).
With `CCc1cc(-c2n[nH]c(C)c2-c2ccc3c(c2)OCCO3)c(O)cc1O` the Potency was 8.33 µM (active).
In the case of `Cc1cn([C@@H]2C[C@@H](O)[C@H](CO)O2)c(=O)[nH]c1=O`, the “viability (% of control)” value is reported as 126% (inactive).
With `CC(C)(C)c1nc(-c2cccc(NS(=O)(=O)c3c(F)cccc3F)c2F)c(-c2ccnc(N)n2)s1` the Potency was 16.6 µM (active).
For `O=S(=O)(NCCNCC=Cc1ccc(Br)cc1)c1cccc2cnccc12`, the Potency was 3.72 µM (active).
For `CC[C@H](C=C[C@@H](C)[C@H]1CC[C@H]2[C@@H]3CC=C4C[C@@H](O)CC[C@]4(C)[C@@H]3CC[C@]12C)C(C)C`, the “viability (% of control)” value was 129% [at 23.2 µM] (inactive).
For `COc1c(C)cnc(Cn2cnc3c(Cl)nc(N)nc32)c1C`, the Potency was 0.332 µM (active).
With `C[C@@H]1C[C@H]2[C@@H]3CCC4=CC(=O)C=C[C@]4(C)[C@@]3(F)[C@@H](O)C[C@]2(C)[C@@]1(O)C(=O)CO` the Potency was 0.0264 µM (active).
In the case of `C=C1[C@H](n2cnc3c(=O)[nH]c(N)nc32)C[C@H](O)[C@H]1CO`, the Potency is reported as 14.8 µM (active).
With `Cc1nc(NC(=O)N2CCC[C@@H]2C(N)=O)sc1-c1csc(C(C)(C)C)n1` the Potency was 6.62 µM (active).
With `CNC(=O)c1cc(COc2nnc(Nc3ccc(Cl)cc3)c3ccoc23)ccn1` the “viability (% of control)” value was 150% (inactive).
In the case of `O=C(Nc1ccccc1)Nc1ccc(-c2ccc(C(=O)[C@H]3CCC[C@H]3C(=O)O)cc2)cc1`, the Potency is reported as 26.4 µM (active).
For `CCn1c(-c2nonc2N)nc2cncc(CNC3CCNCC3)c21`, the Potency was 14.8 µM (active).
For `Cc1[nH]c(C=C2C(=O)Nc3ccc(S(=O)(=O)N(C)c4cccc(Cl)c4)cc32)c(C)c1C(=O)N1CCN(C)CC1`, the Potency was 26.4 µM (active).

Experiment: Quantitative High-Throughput drug screen in 47 multiple myeloma cell lines against the NCATS MIPE library collection: MM1R_ATCC cell viability assay (AID 1918981); note: nearly all actives have a fitted effect of over 35% in size
Conditions: MM1R multiple myeloma cells, CellTiter-Glo viability, 48 h; series mostly up to 45.8 µM; viability (% of control): at the top concentration
How it was run: as §1
For `O=c1[nH]c(=O)n([C@H]2C[C@@H](O)[C@@H](CO)O2)cc1C(F)(F)F`, the Potency was 7.43 µM (active).
For `CCOC(=O)N1CCN([N+]([O-])=NOc2cc(ON=[N+]([O-])N3CCN(C(=O)OCC)CC3)c([N+](=O)[O-])cc2[N+](=O)[O-])CC1`, the Potency was 2.09 µM (active).
With `COc1ccc(-c2oc3c(CC=C(C)C)c(O)cc(O)c3c(=O)c2O)cc1` the Potency was 20.9 µM (active).
For `N#CC(c1ccnc(NCCc2cccnc2)n1)c1nc2ccccc2s1` (centres undefined), the Potency was 18.7 µM (active).
For `CCC(C)SSc1ncc[nH]1` (centres undefined), the Potency was 5.26 µM (active).
For `C[C@@H]1O[C@@H](O[C@H]2CC[C@@]3(C)[C@H](CC[C@@H]4[C@H]3C[C@@H](O)[C@]3(C)[C@@H](C5=CC(=O)OC5)CC[C@]43O)C2)C[C@H](O)[C@@H]1O[C@H]1C[C@H](O)[C@H](O[C@H]2C[C@H](O)[C@@H](O)[C@@H](C)O2)[C@H](C)O1` (stereo in doubt), the Potency was 0.27 µM (active).
With `CNC1CCC(N(Cc2cccc(-c3ccncc3)c2)C(=O)c2sc3ccccc3c2Cl)CC1` (centres undefined) the Potency was 18.7 µM (active).
In the case of `NS(=O)(=O)c1cc(Cl)c(Cl)c(S(N)(=O)=O)c1`, the “viability (% of control)” value is reported as 125% (inactive).
In the case of `CC[C@H](NC(=O)[C@H](C)NC)C(=O)N1C[C@@H](O)C[C@H]1Cc1c(-c2[nH]c3cc(F)ccc3c2C[C@H]2C[C@H](O)CN2C(=O)[C@H](CC)NC(=O)[C@H](C)NC)[nH]c2cc(F)ccc12`, the Potency is reported as 0.418 µM (active).
In the case of `NC1(C(=O)N[C@@H](CCO)c2ccc(Cl)cc2)CCN(c2ncnc3[nH]ccc23)CC1`, the Potency is reported as 0.148 µM (active).
With `N#CC(c1ccc(Cl)cc1)c1c(Cl)cc(-n2ncc(=O)[nH]c2=O)cc1Cl` (centres undefined) the Potency was 2.64 µM (active).
With `CCc1cc(-c2n[nH]c(C)c2-c2ccc3c(c2)OCCO3)c(O)cc1O` the Potency was 6.62 µM (active).
In the case of `Cc1cn([C@@H]2C[C@@H](O)[C@H](CO)O2)c(=O)[nH]c1=O`, the “viability (% of control)” value is reported as 108% (inactive).
In the case of `Cc1ccc(NC(=O)Nc2cc(C(F)(F)F)ccc2F)cc1Nc1ccc2c(c1)NC(=O)C2=Cc1ccc[nH]1`, the Potency is reported as 26.4 µM (active).
For `O=S(=O)(NCCNCC=Cc1ccc(Br)cc1)c1cccc2cnccc12`, the Potency was 20.9 µM (active).
With `CN[C@@H](C)[C@H]1[C@H](O)C[C@@]2(C)[C@@H]3CC[C@H]4C(C)(C)[C@@H](NC)CC[C@@]45C[C@@]35CC[C@]12C` the “viability (% of control)” value was 84.2% (inactive).
In the case of `COC(=O)Nc1ccc(-c2nc(N3CCOCC3)c3cnn(C4CCN(C(=O)OC)CC4)c3n2)cc1`, the Potency is reported as 0.743 µM (active).
With `CC[C@H](C=C[C@@H](C)[C@H]1CC[C@H]2[C@@H]3CC=C4C[C@@H](O)CC[C@]4(C)[C@@H]3CC[C@]12C)C(C)C` the “viability (% of control)” value was 100% [at 23.2 µM] (inactive).
In the case of `COc1c(C)cnc(Cn2cnc3c(Cl)nc(N)nc32)c1C`, the Potency is reported as 0.235 µM (active).
For `C[C@@H]1C[C@H]2[C@@H]3CCC4=CC(=O)C=C[C@]4(C)[C@@]3(F)[C@@H](O)C[C@]2(C)[C@@]1(O)C(=O)CO`, the “viability (% of control)” value was 123% (inactive).
In the case of `O=C1CCCC(=O)C1C(=O)c1ccc(C(F)(F)F)cc1[N+](=O)[O-]`, the “viability (% of control)” value is reported as 109% (inactive).
In the case of `Cc1ccc(NC(=O)c2cccc(N(C)C)c2)cc1NC(=O)c1ccc(O)cc1`, the Potency is reported as 4.18 µM (active).
With `C=C1[C@H](n2cnc3c(=O)[nH]c(N)nc32)C[C@H](O)[C@H]1CO` the Potency was 5.9 µM (active).
For `CCn1c(-c2nonc2N)nc2cncc(CNC3CCNCC3)c21`, the Potency was 16.6 µM (active).
In the case of `Cc1[nH]c(C=C2C(=O)Nc3ccc(S(=O)(=O)N(C)c4cccc(Cl)c4)cc32)c(C)c1C(=O)N1CCN(C)CC1`, the Potency is reported as 23.5 µM (active).
